# Records with an inconclusive call do not appear. Entries that show only a call come without a potency. Calls of active or inactive are those of the source. Unless noted, calls follow the shape of the dose curve; as a rule, active = well fitted curve in the direction sought with a large enough effect; inconclusive = small, poorly fitted or top-dose-only effect, or another doubt; inactive = no such curve, though single readings can be large; an effect the other way counts as inactive or inconclusive.
# How the values were obtained:
# [1] = molecular target: Cytochrome P450 3A4 (Homo sapiens) (UniProt P08684); test: qHTS Assay for Inhibitors and Substrates of Cytochrome P450 3A4 (AID 884); also: nearly all actives have a fitted effect of over 50% in size; also: potency is read from the fitted curve at half-maximal effect
# Cytochrome P450 3A4 (Homo sapiens), sequence (P08684 whole entry, looked up): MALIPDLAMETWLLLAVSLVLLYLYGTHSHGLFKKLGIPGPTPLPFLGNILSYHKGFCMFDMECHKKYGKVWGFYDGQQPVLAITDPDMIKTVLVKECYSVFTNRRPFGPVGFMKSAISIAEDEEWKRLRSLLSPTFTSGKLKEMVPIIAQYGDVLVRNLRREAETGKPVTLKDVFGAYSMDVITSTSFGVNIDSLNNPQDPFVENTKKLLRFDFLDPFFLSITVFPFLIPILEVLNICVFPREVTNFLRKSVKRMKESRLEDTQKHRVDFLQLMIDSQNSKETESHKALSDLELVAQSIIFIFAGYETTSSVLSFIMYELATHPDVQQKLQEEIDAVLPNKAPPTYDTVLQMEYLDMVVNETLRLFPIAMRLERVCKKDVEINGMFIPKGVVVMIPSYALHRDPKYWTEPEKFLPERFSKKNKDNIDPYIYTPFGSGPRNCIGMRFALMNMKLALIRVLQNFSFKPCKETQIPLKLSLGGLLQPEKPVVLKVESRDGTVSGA
# Method in brief: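 Luminescent readout of luciferin produced by CYP3A4 (20 nM) dealkylation of Luciferin-PPXE, 25 uM (its KM). NADPH-driven reaction ran 60 min at RT after 10 min compound preincubation; data scaled to 57 uM ketoconazole as 100% inhibition.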
# [2] = molecular target: Cytochrome P450 3A4 (Homo sapiens) (UniProt P08684); test: qHTS Assay for Activators of Cytochrome P450 3A4 (AID 885); also: nearly all actives have a fitted effect of over 65% in size
# Method in brief: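 Human CYP3A4 dealkylates Luciferin-PPXE to luciferin, which luciferase detection converts to light. Substrate was at its KM (25uM), buffer 200mM KPO4, reaction 60 min at RT.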
# [3] = Confirmation and Secondary Assay for Modulators of Hemoglobin Beta Chain Splicing at IVS2 654 locus (AID 910);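 also: HeLa cells stably carrying EGFP split by mutant beta-globin IVS2-654 intron; per-well total GFP intensity by laser scanning cytometry after 2-day treatment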
# Method in brief: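 Readout: per-well total peak green fluorescence (488 nm ex, 500–520 nm em) from objects 5–250 µm, reflecting correct splicing of an EGFP-654 reporter. Compounds were applied for 2 days at 37 °C to overnight-plated HeLa EGFP-654 cells; controls were DMSO and 500 nM IVS2-654 PNA.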
# [4] = Confirmation and Secondary Assay for Modulators of Hemoglobin Beta Chain Splicing at IVS2 705 locus (AID 930);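 also: HeLa cells stably expressing the EGFP-705 splicing reporter; GFP fluorescence per well restored by corrected splicing of the IVS2-705 intron in EGFP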
# Method in brief: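 Per-well GFP, captured at 1 x 8 µm resolution with 488 nm excitation, served as the read-out for HeLa EGFP-705 cells incubated 2 days with test compound versus DMSO.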
# [5] = qHTS Assay for Lipid Storage Modulators (AID 1519; calls by dose curve); details: Drosophila S3 cells, BODIPY lipid droplet/cell ratio, laser cytometry, cells loaded with oleic acid; for activity change, negative = inhibition: at 57.5 µM (top of the series)
# Method in brief: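 Cells seeded at 5,000 per well were treated with compounds over a concentration series and loaded with oleic acid (400 uM, as added). Lipid droplet fluorescence (488 nm excitation, 500-530 nm channel) was read by laser-scanning cytometry and normalized to 20 uM Triacsin C.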
# [6] = molecular target: Ubiquitin carboxyl-terminal hydrolase 1 (Homo sapiens) (UniProt O94782); test: Inhibitors of USP1/UAF1: Pilot qHTS (AID 504865);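 also: rhodamine fluorescence freed from ubiquitin-rhodamine substrate followed over time; top concentration of the series differs between compounds; nearly all actives have a fitted effect of over 35% in size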
# Ubiquitin carboxyl-terminal hydrolase 1 (Homo sapiens), sequence (O94782 whole entry, looked up): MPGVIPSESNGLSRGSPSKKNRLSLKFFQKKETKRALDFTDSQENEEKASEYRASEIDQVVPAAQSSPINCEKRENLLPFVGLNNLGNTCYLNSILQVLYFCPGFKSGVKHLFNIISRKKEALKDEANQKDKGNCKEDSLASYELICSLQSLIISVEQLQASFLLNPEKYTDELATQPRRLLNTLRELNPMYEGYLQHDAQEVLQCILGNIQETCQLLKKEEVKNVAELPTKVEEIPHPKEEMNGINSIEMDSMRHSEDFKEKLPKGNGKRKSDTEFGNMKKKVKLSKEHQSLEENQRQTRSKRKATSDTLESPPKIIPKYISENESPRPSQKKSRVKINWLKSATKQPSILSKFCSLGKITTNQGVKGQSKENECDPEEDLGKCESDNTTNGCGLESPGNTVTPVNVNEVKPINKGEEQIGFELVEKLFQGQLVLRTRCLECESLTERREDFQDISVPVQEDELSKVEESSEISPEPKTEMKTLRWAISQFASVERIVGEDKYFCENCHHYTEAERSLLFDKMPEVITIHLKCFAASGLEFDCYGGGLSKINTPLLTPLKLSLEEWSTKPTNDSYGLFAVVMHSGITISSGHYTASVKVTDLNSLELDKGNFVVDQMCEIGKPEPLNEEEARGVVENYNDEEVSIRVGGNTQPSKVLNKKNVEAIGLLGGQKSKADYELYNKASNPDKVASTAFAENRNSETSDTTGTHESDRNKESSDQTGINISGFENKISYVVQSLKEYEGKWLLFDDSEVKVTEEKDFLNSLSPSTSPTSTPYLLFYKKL
# Method in brief: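 In 50mM HEPES pH 7.8 containing 0.5mM EDTA, 1mM TCEP, 0.1 mg/ml BSA and 0.01% Tween-20, 1nM USP1/UAF1 is exposed to compound for 15 min, then Ub-Rho (150nM final) is added and fluorescence is read over time.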
# [7] = molecular target: DNA dC->dU-editing enzyme APOBEC-3G (Homo sapiens) (UniProt Q9HC16); test: qHTS for inhibitors of Vif-A3G interactions: Validation (AID 588379)
# DNA dC->dU-editing enzyme APOBEC-3G (Homo sapiens), sequence (Q9HC16 whole entry, looked up): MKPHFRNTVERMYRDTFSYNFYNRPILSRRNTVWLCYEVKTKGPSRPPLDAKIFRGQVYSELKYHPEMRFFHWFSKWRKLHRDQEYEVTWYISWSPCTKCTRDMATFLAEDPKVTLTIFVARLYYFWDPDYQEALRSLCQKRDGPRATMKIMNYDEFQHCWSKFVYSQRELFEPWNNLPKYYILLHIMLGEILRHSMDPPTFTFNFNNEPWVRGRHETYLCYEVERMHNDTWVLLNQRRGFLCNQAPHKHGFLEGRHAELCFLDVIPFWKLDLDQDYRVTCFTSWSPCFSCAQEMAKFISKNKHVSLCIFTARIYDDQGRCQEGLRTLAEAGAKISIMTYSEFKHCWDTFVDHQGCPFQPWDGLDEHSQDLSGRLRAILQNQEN
# Method in brief: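 Yellow fluorescence (Ex 488, Em 500-530) of Vif-coexpressing HeLa A3G-eYFP cells, scanned by Acumen cytometer, reports blocked A3G degradation. Cells plated at 700/well overnight at 37 deg C before compound addition, then a further overnight compound incubation at 37 deg C.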
# [8] = molecular target: Luciferin 4-monooxygenase (Photinus pyralis) (UniProt P08659); test: Biochemical firefly luciferase enzyme assay for NPC (AID 624030);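 also: purified P. pyralis luciferase at 10 nM with luciferin and ATP substrate; nearly all actives have a fitted effect of over 70% in size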
# Luciferin 4-monooxygenase (Photinus pyralis), sequence (P08659 whole entry, looked up): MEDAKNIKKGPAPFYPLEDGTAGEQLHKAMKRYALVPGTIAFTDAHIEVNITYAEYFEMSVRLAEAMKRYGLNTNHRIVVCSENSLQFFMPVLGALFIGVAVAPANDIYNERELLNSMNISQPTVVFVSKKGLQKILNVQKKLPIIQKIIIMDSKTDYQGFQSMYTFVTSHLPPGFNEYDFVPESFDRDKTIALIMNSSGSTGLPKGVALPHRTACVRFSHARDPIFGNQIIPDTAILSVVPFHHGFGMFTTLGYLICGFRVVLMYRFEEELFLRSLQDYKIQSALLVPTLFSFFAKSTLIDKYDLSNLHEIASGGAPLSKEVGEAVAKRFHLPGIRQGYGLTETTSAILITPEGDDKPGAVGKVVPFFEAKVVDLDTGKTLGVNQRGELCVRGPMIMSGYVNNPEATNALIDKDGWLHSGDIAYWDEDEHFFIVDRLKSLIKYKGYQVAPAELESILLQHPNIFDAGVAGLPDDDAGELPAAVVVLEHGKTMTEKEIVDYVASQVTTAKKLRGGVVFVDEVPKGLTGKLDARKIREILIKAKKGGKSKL
# Method in brief: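 Direct inhibition of firefly luciferase enzyme (10 nM final, 50 mM Tris Acetate) assessed by luminescence within 5 minutes. Percent activity scaled between DMSO and PTC124 positive control, with concentration-effect curves classified by fit quality and response.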
# [9] = measured here: cell count channel max response
# [10] = measured here: lipid channel max response
SMILES,Potency [1],Potency [2],Potency [3],Potency [4],"activity change, negative = inhibition [5]","max response [5, 9] [%]","max response [5, 10] [%]",Potency [6],outcome [7],Potency [8]
COc1cc2c(cc1OC)Cc1cc(OC)c(OC)cc1Cc1cc(OC)c(OC)cc1C2,12.6 µM (active),inactive,inactive,inactive,-1.62% (inactive),2.54,2.42,inactive,,
CC(C)[C@H]1CC[C@@H](C)C[C@H]1O,inactive,,,,-5.33% (inactive),-11.9,-15.2,inactive,inactive,
C=CC1=C(C(=O)O)N2C(=O)C(NC(=O)/C(=N\O)c3csc(N)n3)C2SC1 (stereo not given),inactive,,inactive,inactive,3.88% (inactive),11.5,17.7,inactive,,inactive
CCOC(=O)c1c(C)cc(O)cc1O,25.1 µM (active),inactive,inactive,inactive,13% (inactive),-2.16,14.3,inactive,,

# Reference: PubChem BioAssay (NCATS)
